Experimental data: PubChem BioAssay (EPA / NIEHS)
Results filed as inconclusive are left out. The source made the active and inactive calls. The calls were made as follows: active = hit-call score of the fitted dose curve at least 0.9, where 1 is the maximum; inconclusive = response in the unintended direction; inactive = score below 0.9.

Test: Tanguay_ZF_120hpf_PIG_legacy: (Legacy) Oregon State University Tanguay Lab 120 Hour Post-fertilization zebrafish Assay for Pigmentation Malformation (AID 2283650);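 also: dechorionated Tropical 5D zebrafish embryos exposed singly from 6 to 120 hpf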
Method: Tanguay_ZF_120hpf_legacy is a whole embryo, multiplexed endpoint assay using zebrafish larvae exposed for 120 hours post fertilization on a 96-well plate.Tanguay_ZF_120hpf_PIG_legacy is one of one assay component(s) measured or calculated from the Tanguay_ZF_120hpf_legacy assay. It is designed to make measurements of zebrafish development as detected with brightfield microscopy of developing zebrafish embryos.Data from the assay component Tanguay_ZF_120hpf_PIG_legacy was analyzed into 1 assay endpoints. This assay endpoint, Tanguay_ZF_120hpf_PIG_legacy, was analyzed in the positive analysis fitting direction relative to DMSO as the negative control and baseline of activity. Using a type of morphology reporter, gain-of-signal activity can be used to understand changes in developmentals as they relate to the whole embryo. To generalize the intended target to other relatable targets, this assay endpoint is annotated to the zebrafish development intended target family, where the subfamily is embryonic pigmentation.
Zebrafish husbandry: Tropical 5D wild-type adult zebrafish were housed in at an approximate density of 1000 per 100 gallon tank at the Sinnhuber Aquatic Research Laboratory, Oregon State University, Corvallis, OR. Each tank was kept at standard laboratory conditions of 28C on a 14-h light/10-h dark photoperiod in fish water consisting of reverse osmosis water supplemented with a commercially available salt (Instant Ocean). Spawning funnels were placed into the tanks the night prior, and embryos were collected and staged. To increase bioavailability, the chorion was enzymatically removed using pronase (63.6mg/ml, >/= 3.5U/mg, Sigma-Aldrich: P5147) at 4 hours post fertilization (hpf) using a custom automated dechorionator.Chemical exposures: Six hpf dechorionated embryos were placed 1 embryo per well in a 96-well plate prefilled with 90 ul of EM using automated embryo placement systems (AEPS). Ten microliters of each row of dilution plate 2 was added to 2 exposure plates. The final DMSO concentration used was 0.64% (vol/vol). Thirty-two embryos were also exposed to 5uM trimethyltin chloride (positive control). Plates were sealed to prevent evaporation and foil covered to reduce light exposure and kept in a 28C incubator. Embryos were statically exposed until 120 hpf. At 24 hpf, embryos were assessed for photomotor response using a custom photomotor response analysis tool (PRAT) and for developmental toxicity endpoints (MO24: mortality at 24 hpf, DP: developmental progression, SM: spontaneous movement, and NC: notochord distortion). At 120 hpf, locomotor activity was measured using Viewpoint Zebralab and assessed for 18 endpoints. Zebrafish acquisition and analysis program (ZAAP), a custom program designed to inventory, acquire, and manage zebrafish data, was used to collect developmental endpoints as either present or absent (i.e., binary responses were recorded). If mortality occurred for an embryo (at either 24 or 120 hpf), the non-mortality endpoints were not measured.

Row | SMILES | outcome
1 | O=C(O)C1(c2ccc3c(c2)OC[C@H](Cc2ccc(-c4ccccc4)cc2)[C@H]3O)CCCC1 | inactive
2 | COc1ccccc1N | inactive
3 | Clc1cccc(Cl)c1Cl | inactive
4 | Cc1cc(C)cc(C)c1 | inactive
5 | Oc1cc(Cl)c(Cl)cc1Cl | inactive
6 | CN(C)C(=S)S | inactive
7 | OCCN(CCO)CCO | inactive
8 | N#Cc1cccnc1 | inactive
9 | CC(C)(C)c1ccccc1O | inactive
10 | O=C(N[C@H]1CN2CCC1CC2)c1ccc2c(c1)OCCO2 | inactive
11 | CC(C)O.CC(C)O.OCCN(CCO)CCO.OCCN(CCO)CCO.[Ti] | inactive
12 | Oc1c(Cl)cc(Cl)cc1Cl | inactive
